Measurements published in PubChem BioAssay (EPA / NIEHS).
Activity calls are given as the source filed them. Rule for the calls: active = hit-call score of the fitted dose curve at least 0.9, where 1 is the maximum; inactive = score below 0.9.

test system: not listed separately; experiment: ATG_M_32_CIS: Attagene CIS-FACTORIAL HepG2 Assay for M32 Transcription Factor (Internal Marker) (AID 2282949); details: HepG2 Attagene cis-factorial M32 reporter, mRNA; actives raise or lower the signal;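 note: background control marker of the multiplexed CIS panel rather than a real target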
In short: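 HepG2 human liver cells transiently transfected with cis-promoter-driven multiple reporter transcription units, dosed 24 h. Reporter mRNA quantified by RT-PCR, FAM-labelled primer extension, HpaI digest and capillary electrophoresis; bidirectional fit versus DMSO baseline.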

| Structure (SMILES) | outcome | AC50 |
| --- | --- | --- |
| c1ccc2c(c1)sc1ccccc12 | inactive | – |
| Nc1ccc(Cl)cc1 | inactive | – |
| Nc1ccc2ccccc2c1 | inactive | – |
| Nc1ccc([N+](=O)[O-])cc1Cl | inactive | – |
| CCOP(=S)(OCC)SCSCC | inactive | – |
| CCOP(=S)(S)OCC | inactive | – |
| OCC(F)(F)OC(F)(F)C(F)(F)OC(F)(F)C(F)(F)OC(F)(F)F | inactive | – |
| O=C(O)C(F)(F)C(F)(F)C(=O)O | inactive | – |
| Cc1cc(C)c(C(=O)P(=O)(c2ccccc2)c2ccccc2)c(C)c1 | – | 53.1 µM (active) |
| CC(C)(C)OOC(C)(C)C | inactive | – |
| Cn1[nH]nnc1=S | inactive | – |
| CCOP(=S)(Oc1ccc([N+](=O)[O-])cc1)c1ccccc1 (stereo unspecified) | inactive | – |
| FC(F)(F)C(F)(C(F)(F)F)C(F)(F)C(F)(F)CC1CO1 (stereo unspecified) | inactive | – |
| CCOC(=O)c1ccccc1N | inactive | – |
| Oc1ccccc1Br | inactive | – |
| CCOc1ccc(C(C)(C)COCc2cccc(Oc3ccccc3)c2)cc1 | inactive | – |
| CCCCc1ccccc1 | inactive | – |
| CC1=C(C(=O)Nc2ccccc2)S(=O)(=O)CCO1 | inactive | – |
| ClC(Cl)=C(c1ccc(Cl)cc1)c1ccccc1Cl | inactive | – |
| CCCCC(CC)COC(=O)c1c(Br)c(Br)c(Br)c(Br)c1C(=O)OCC(CC)CCCC (stereo unspecified) | inactive | – |

| Structure (SMILES) | outcome | AC50 |
| --- | --- | --- |
| OCC(F)(F)OC(F)(F)C(F)(F)OC(F)(F)C(F)(F)OC(F)(F)CO | inactive | – |
| COP(=O)(O)OC | inactive | – |
| Clc1ccc(Oc2ccccc2)cc1 | inactive | – |
| N#Cc1ccc(O)cc1 | inactive | – |
| O=C(O)C1C(C(=O)O)C2(Cl)C(Cl)=C(Cl)C1(Cl)C2(Cl)Cl (stereo unspecified) | inactive | – |
| CC(O)C#N (stereo unspecified) | inactive | – |
| CCN(CC)c1ccccc1 | inactive | – |
| CC(C)Nc1ccc(Nc2ccccc2)cc1 | inactive | – |
| OCC1CO1 (stereo unspecified) | inactive | – |
| CCCCC(CC)COP(=O)(Oc1ccccc1)Oc1ccccc1 (stereo unspecified) | inactive | – |
| CCCCCCCc1ccc(O)cc1 | inactive | – |
| ClC(Cl)c1ccccc1 | inactive | – |
| COP(N)(=S)OC | inactive | – |
| CCCCN(CCCC)N=O | inactive | – |
| CC(C)(C)N(NC(=O)c1ccc(Cl)cc1)C(=O)c1ccccc1 | inactive | – |
| c1ccc2c(c1)Nc1ccccc1S2 | inactive | – |
| O=P(Oc1ccccc1)(Oc1ccccc1)Oc1ccccc1 | inactive | – |
| CCNc1nc(Cl)nc(NC(C)(C)C)n1 | inactive | – |
| O=NN1CCCC1 | inactive | – |

test system: not listed separately; experiment: ATG_M_06_CIS: Attagene CIS-FACTORIAL HepG2 Assay for M06 Transcription Factor (Internal Marker) (AID 2282950); details: HepG2 Attagene CIS-FACTORIAL M06 internal marker reporter; actives raise or lower the signal
In short: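 HepG2 cells transiently transfected with cis-regulated multiple reporter transcription units were exposed to chemical for 24 h; reporter mRNA was quantified by RT-PCR, 6-FAM primer labelling, HpaI digestion and capillary electrophoresis, fitted bidirectionally against DMSO.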

| Structure (SMILES) | outcome | AC50 |
| --- | --- | --- |
| c1ccc2c(c1)sc1ccccc12 | inactive | – |
| Nc1ccc(Cl)cc1 | inactive | – |
| Nc1ccc2ccccc2c1 | inactive | – |
| Nc1ccc([N+](=O)[O-])cc1Cl | inactive | – |
| CCOP(=S)(OCC)SCSCC | inactive | – |
| CCOP(=S)(S)OCC | inactive | – |
| OCC(F)(F)OC(F)(F)C(F)(F)OC(F)(F)C(F)(F)OC(F)(F)F | inactive | – |
| O=C(O)C(F)(F)C(F)(F)C(=O)O | inactive | – |
| Cc1cc(C)c(C(=O)P(=O)(c2ccccc2)c2ccccc2)c(C)c1 | – | 60.7 µM (active) |
| CC(C)(C)OOC(C)(C)C | inactive | – |
| Cn1[nH]nnc1=S | inactive | – |
| CCOP(=S)(Oc1ccc([N+](=O)[O-])cc1)c1ccccc1 (stereo unspecified) | inactive | – |
| FC(F)(F)C(F)(C(F)(F)F)C(F)(F)C(F)(F)CC1CO1 (stereo unspecified) | inactive | – |
| CCOC(=O)c1ccccc1N | inactive | – |
| Oc1ccccc1Br | inactive | – |
| CCOc1ccc(C(C)(C)COCc2cccc(Oc3ccccc3)c2)cc1 | inactive | – |
| CCCCc1ccccc1 | inactive | – |
| CC1=C(C(=O)Nc2ccccc2)S(=O)(=O)CCO1 | inactive | – |
| ClC(Cl)=C(c1ccc(Cl)cc1)c1ccccc1Cl | inactive | – |
| CCCCC(CC)COC(=O)c1c(Br)c(Br)c(Br)c(Br)c1C(=O)OCC(CC)CCCC (stereo unspecified) | inactive | – |

| Structure (SMILES) | outcome | AC50 |
| --- | --- | --- |
| OCC(F)(F)OC(F)(F)C(F)(F)OC(F)(F)C(F)(F)OC(F)(F)CO | inactive | – |
| COP(=O)(O)OC | inactive | – |
| Clc1ccc(Oc2ccccc2)cc1 | inactive | – |
| N#Cc1ccc(O)cc1 | inactive | – |
| O=C(O)C1C(C(=O)O)C2(Cl)C(Cl)=C(Cl)C1(Cl)C2(Cl)Cl (stereo unspecified) | inactive | – |
| CC(O)C#N (stereo unspecified) | inactive | – |
| CCN(CC)c1ccccc1 | inactive | – |
| CC(C)Nc1ccc(Nc2ccccc2)cc1 | inactive | – |
| OCC1CO1 (stereo unspecified) | inactive | – |
| CCCCC(CC)COP(=O)(Oc1ccccc1)Oc1ccccc1 (stereo unspecified) | inactive | – |
| CCCCCCCc1ccc(O)cc1 | inactive | – |
| ClC(Cl)c1ccccc1 | inactive | – |
| COP(N)(=S)OC | inactive | – |
| CCCCN(CCCC)N=O | inactive | – |
| CC(C)(C)N(NC(=O)c1ccc(Cl)cc1)C(=O)c1ccccc1 | inactive | – |
| c1ccc2c(c1)Nc1ccccc1S2 | inactive | – |
| O=P(Oc1ccccc1)(Oc1ccccc1)Oc1ccccc1 | inactive | – |
| CCNc1nc(Cl)nc(NC(C)(C)C)n1 | inactive | – |
| O=NN1CCCC1 | inactive | – |

molecular target: Hypoxia-inducible factor 1-alpha (Homo sapiens) (UniProt Q16665); experiment: ATG_HIF1a_CIS: Attagene CIS-FACTORIAL HepG2 Assay for human Hypoxia Inducible Factor 1 (HIF1A) (AID 2282951); details: HepG2 Attagene cis-factorial HIF1a reporter transcription; actives raise or lower the signal
Sequence (Q16665 whole entry, looked up): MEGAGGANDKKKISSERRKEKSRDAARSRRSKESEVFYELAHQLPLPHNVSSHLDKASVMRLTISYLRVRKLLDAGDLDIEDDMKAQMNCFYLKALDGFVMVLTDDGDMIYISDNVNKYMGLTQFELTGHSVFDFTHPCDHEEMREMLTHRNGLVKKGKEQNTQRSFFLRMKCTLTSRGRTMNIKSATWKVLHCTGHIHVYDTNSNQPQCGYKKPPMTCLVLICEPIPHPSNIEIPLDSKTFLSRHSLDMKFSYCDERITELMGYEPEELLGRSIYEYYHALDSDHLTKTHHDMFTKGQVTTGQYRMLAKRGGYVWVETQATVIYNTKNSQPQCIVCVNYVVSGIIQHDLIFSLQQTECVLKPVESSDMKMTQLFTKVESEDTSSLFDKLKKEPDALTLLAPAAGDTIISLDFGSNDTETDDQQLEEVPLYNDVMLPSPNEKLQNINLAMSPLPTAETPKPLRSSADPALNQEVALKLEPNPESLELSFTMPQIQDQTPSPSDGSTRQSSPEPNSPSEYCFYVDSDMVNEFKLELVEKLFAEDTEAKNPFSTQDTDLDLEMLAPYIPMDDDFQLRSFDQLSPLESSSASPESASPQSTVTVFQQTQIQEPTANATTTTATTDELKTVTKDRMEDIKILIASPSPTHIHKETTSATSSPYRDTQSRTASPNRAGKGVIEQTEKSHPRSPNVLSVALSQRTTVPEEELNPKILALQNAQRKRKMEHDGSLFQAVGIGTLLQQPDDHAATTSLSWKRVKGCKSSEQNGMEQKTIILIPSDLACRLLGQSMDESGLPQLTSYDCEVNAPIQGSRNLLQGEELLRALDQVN
In short: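 HepG2, transient cis-reporter library, 24 h dosing. RNA → RT (oligo dT) → PCR → 6-FAM primer extension → HpaI → CE. Bidirectional curve fit vs DMSO.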

| Structure (SMILES) | outcome | AC50 |
| --- | --- | --- |
| c1ccc2c(c1)sc1ccccc12 | inactive | – |
| Nc1ccc(Cl)cc1 | inactive | – |
| Nc1ccc2ccccc2c1 | inactive | – |
| Nc1ccc([N+](=O)[O-])cc1Cl | inactive | – |
| CCOP(=S)(OCC)SCSCC | inactive | – |
| CCOP(=S)(S)OCC | inactive | – |
| OCC(F)(F)OC(F)(F)C(F)(F)OC(F)(F)C(F)(F)OC(F)(F)F | inactive | – |
| O=C(O)C(F)(F)C(F)(F)C(=O)O | inactive | – |
| Cc1cc(C)c(C(=O)P(=O)(c2ccccc2)c2ccccc2)c(C)c1 | inactive | – |
| CC(C)(C)OOC(C)(C)C | inactive | – |
| Cn1[nH]nnc1=S | – | 27 µM (active) |
| CCOP(=S)(Oc1ccc([N+](=O)[O-])cc1)c1ccccc1 (stereo unspecified) | inactive | – |
| FC(F)(F)C(F)(C(F)(F)F)C(F)(F)C(F)(F)CC1CO1 (stereo unspecified) | inactive | – |
| CCOC(=O)c1ccccc1N | inactive | – |
| Oc1ccccc1Br | inactive | – |
| CCOc1ccc(C(C)(C)COCc2cccc(Oc3ccccc3)c2)cc1 | inactive | – |
| CCCCc1ccccc1 | – | 59.2 µM (active) |
| CC1=C(C(=O)Nc2ccccc2)S(=O)(=O)CCO1 | – | 27.2 µM (active) |
| ClC(Cl)=C(c1ccc(Cl)cc1)c1ccccc1Cl | inactive | – |

| Structure (SMILES) | outcome | AC50 |
| --- | --- | --- |
| CCCCC(CC)COC(=O)c1c(Br)c(Br)c(Br)c(Br)c1C(=O)OCC(CC)CCCC (stereo unspecified) | inactive | – |
| OCC(F)(F)OC(F)(F)C(F)(F)OC(F)(F)C(F)(F)OC(F)(F)CO | inactive | – |
| COP(=O)(O)OC | inactive | – |
| Clc1ccc(Oc2ccccc2)cc1 | inactive | – |
| N#Cc1ccc(O)cc1 | inactive | – |
| CC(O)C#N (stereo unspecified) | inactive | – |
| CCN(CC)c1ccccc1 | inactive | – |
| CC(C)Nc1ccc(Nc2ccccc2)cc1 | inactive | – |
| OCC1CO1 (stereo unspecified) | inactive | – |
| CCCCC(CC)COP(=O)(Oc1ccccc1)Oc1ccccc1 (stereo unspecified) | – | 100 µM (active) |
| CCCCCCCc1ccc(O)cc1 | inactive | – |
| ClC(Cl)c1ccccc1 | inactive | – |
| COP(N)(=S)OC | inactive | – |
| CCCCN(CCCC)N=O | inactive | – |
| CC(C)(C)N(NC(=O)c1ccc(Cl)cc1)C(=O)c1ccccc1 | inactive | – |
| c1ccc2c(c1)Nc1ccccc1S2 | inactive | – |
| O=P(Oc1ccccc1)(Oc1ccccc1)Oc1ccccc1 | inactive | – |
| CCNc1nc(Cl)nc(NC(C)(C)C)n1 | inactive | – |
| O=NN1CCCC1 | inactive | – |
